Test results taken from the supplement of paper PMC6555819.

What was measured:
Experiment in all cases: PBM binding z-score (relative to random genomic background probes); higher = stronger binding; sequences stand for … in GC…GCGATTGACAGCGTAGAATGAAGG
[1] = tested on: PPARg:RXRa DBDmut IVT, anti-RXR (DBD mutation: RXRa K156A/R161A, NR concentration 270 nM, RXRa partner concentration 90 nM)
Procedure, shortened: (§1)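 Ligand-free nuclear receptor dimers were bound for 1 h to custom Agilent 4×180K protein-binding microarrays. Detection used antibodies against each partner (one per run). Binding z-scores rest on regression-normalized fluorescence, with random background probes as the reference.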

[2] = tested on: PPARg:RXRa IVT, anti-PPARg (NR concentration 270 nM, RXRa partner concentration 90 nM)
Procedure, shortened: as §1

[3] = tested on: PPARg DBDmut:RXRa IVT, anti-PPARg (DBD mutation: PPARg1 K132A/R137A, NR concentration 270 nM, RXRa partner concentration 90 nM)
Procedure, shortened: as §1

[4] = tested on: PPARg DBDmut IVT, anti-PPARg (DBD mutation: PPARg1 K132A/R137A, NR concentration 270 nM)
Procedure, shortened: as §1

[5] = tested on: PPARg homodimer (NR concentration 180 nM)
Procedure, shortened: as §1

[6] = tested on: PXR:RXRa (NR concentration 270 nM, RXRa partner concentration 90 nM)
Procedure, shortened: as §1

[7] = tested on: PXR homodimer (NR concentration 270 nM)
Procedure, shortened: as §1

[8] = tested on: RARa:RXR (NR concentration 270 nM, RXRa partner concentration 90 nM)
Procedure, shortened: as §1

[9] = tested on: RARa homodimer (NR concentration 270 nM)
Procedure, shortened: as §1

[10] = tested on: RARb:RXRa (NR concentration 270 nM, RXRa partner concentration 90 nM)
Procedure, shortened: as §1

Sequence | PBM binding z-score [1] | PBM binding z-score [2] | PBM binding z-score [3] | PBM binding z-score [4] | PBM binding z-score [5] | PBM binding z-score [6] | PBM binding z-score [7] | PBM binding z-score [8] | PBM binding z-score [9] | PBM binding z-score [10]
TCTATTAGTTGAAGGGCTACCGACGAGTCCGTTT | 2.41 | 0.0404 | 0.251 | -0.451 | 1.24 | 0.647 | 0.375 | 0.611 | 1.16 | 0.525
CAAACTAGGTCAAGGTCAATGTCGGTTTGTGCCA | 8.55 | 8.45 | 5.91 | 4.78 | 4.97 | 4.89 | 2.16 | 4.96 | 2.18 | 5.03
CGGCCAAGGTCATAGGAGGTCAGTGAAGACAGAT | 2.94 | 4.46 | -0.828 | -0.774 | 4.97 | 6.76 | 3.6 | 5.88 | 1.82 | 5.29
CCGACTTGGGCATAAGGTTACCATAAGCCAGCCC | -0.117 | -0.425 | -0.991 | -1.38 | 0.34 | 0.211 | -0.364 | 0.822 | -0.32 | 0.922
GATACAGGGTCAGCTAGCGGCCAGAGTATGGAAA | 1.01 | 2.05 | 0.0696 | -0.868 | 1.51 | 2.37 | -0.651 | 3.79 | 0.418 | 3.96
TCTAGTTGTTCACGGAGGTCACACACGACGGGTA | 1.73 | 2.51 | 0.302 | 1.32 | 2.67 | 4.27 | 1.07 | 4.45 | 1.31 | 3.37
TAGCCTAGGTCAGTGGGCCAGTATAGTACGCATC | 2.3 | 3.72 | -0.247 | 0.15 | 0.486 | 0.1 | -0.662 | 0.533 | -1.07 | 3.01
AGTCAAAGTTCAGGAGGAGGTAACGTAAAGCACG | -0.11 | 2.24 | 0.683 | 1.05 | 2.81 | 3.09 | 1.96 | 3.17 | 1.91 | 4.57
CCGACTGGGGCAAAGGTTATCATACTCAGTACGA | 4.35 | 5.85 | -0.186 | 0.138 | 2.13 | 2.11 | -0.0954 | 3.14 | -0.00422 | 2.08
GTACCAAGGTGAATAGGTCGTCGATGAGTAGGCG | 1.91 | 2.77 | -0.404 | -0.279 | 0.976 | 0.807 | -0.119 | 1.9 | 0.0363 | 2.18
TCTCGCAGGCCAGAGGGTCACTCAAGAGGTACGG | 0.998 | 0.394 | -0.712 | -0.719 | 0.381 | 1.62 | -0.348 | 2.25 | -0.311 | 2.45
CCTTACGGGACACGAGGTTATAGCACGACGAGCG | 0.526 | 0.867 | 0.559 | 0.413 | 0.721 | 0.701 | 0.477 | 0.935 | 0.721 | 1.11
CCTAGCAGGCCAATCTGGGTCCCTCAAGGCTTGA | 1.13 | 0.925 | -1.33 | -1.81 | -1.12 | -0.641 | -0.809 | -0.522 | -0.809 | 0.0212
CGTCCAACGTCAAAGGTCAGTGAAGAGATGACGG | -0.294 | 1.63 | -0.376 | -0.0246 | 3.55 | 3.58 | 0.376 | 5.04 | 1.79 | 4.24
CCTGCTAGGGCATGGTCAGCTAATCTACAGTATG | 1.27 | 0.942 | -0.789 | -1.21 | -0.604 | -0.584 | -0.686 | -0.414 | -0.802 | 1.43
CCTAGCAGGCCAATCTGGGGCACTCAAGGCTTGA | 3.51 | 3.96 | -0.514 | -1.4 | -0.431 | -0.51 | -1.01 | -0.273 | -0.87 | 0.323
CCTAGTTGGTCAAGGTCACAAACGCTATAGGTAC | 2.22 | 3.73 | 1.23 | 1.64 | 2.99 | 3.94 | 1.93 | 4.17 | 2.34 | 4.05
TAGCCTAGGTCAAATCGGGCCAGTATACGCTATA | 1.98 | 3 | 0.169 | 0.237 | 1.68 | 2.95 | -0.306 | 2.74 | -0.373 | 3.68
CCTACTGGGCTAAGGTCATTGATCAGTCAAAGCA | 2.72 | 2.94 | -0.43 | -0.707 | 2.17 | 4.1 | 1.25 | 4.17 | -0.024 | 3.5

Sequence | PBM binding z-score [1] | PBM binding z-score [2] | PBM binding z-score [3] | PBM binding z-score [4] | PBM binding z-score [5] | PBM binding z-score [6] | PBM binding z-score [7] | PBM binding z-score [8] | PBM binding z-score [9] | PBM binding z-score [10]
TCGAGTAGGTTACCAATGGGGCATTTAGCTTTCT | 3.03 | 2.59 | -0.535 | -0.583 | -0.292 | 0.195 | -0.763 | 0.343 | -1.23 | 0.686
GTACCAAGGTGAATTGGTCGTTGATGAGTAGGCG | 1.6 | 1.85 | 0.108 | 0.076 | -0.163 | -0.436 | -0.573 | -0.15 | -0.635 | 1.17
CCGACTGGGGCAGAAAGGTTACAATACCATCCGG | 1.65 | 1.7 | -0.655 | -0.38 | 0.958 | 1.14 | -0.0674 | 1.67 | 0.24 | 1.73
CCGAGTAGGGTATGGGGCATTCAGGCAACGGTGA | 0.659 | 1.58 | -0.658 | -0.796 | 0.951 | -0.379 | -0.14 | -0.154 | 0.135 | 0.278
TCGAGTAGGTAAGTCGGGGCATTCAGCCAACATA | 1.34 | 0.805 | -1.3 | -0.763 | -0.452 | -0.238 | -0.436 | -0.22 | -0.413 | -0.182
CTACCAAGGTGAACAAGGTCGTTCATTACTATTC | 4.04 | 2.99 | 0.407 | 0.669 | 1.03 | 3.55 | 3.05 | 2.7 | 0.251 | 2.38
TAGCCTAGGTCATGGGACAGTATACCACGCGAAC | 1.93 | 3.38 | 0.841 | 0.664 | 2.06 | 1.99 | -0.252 | 2.89 | 0.415 | 3.88
TATGCTAGGTCAACGATGGTCAGCTAATCTGCTA | 2.97 | 3.84 | 1.31 | 1.14 | 1.14 | 1.77 | -0.438 | 2.6 | -0.282 | 3.96
ACAGACAGGTGAGTGAAAGTAACTCAGCTGGACG | 0.546 | 0.438 | -0.222 | 0.175 | -1.05 | -0.413 | -0.648 | 0.2 | -0.554 | 0.304
TCGAGTAGTTTAGGGGCATTCAGAATGGCGTCGA | 0.75 | -0.281 | -0.799 | -1.01 | -0.288 | 0.444 | -0.187 | 0.532 | -0.906 | 0.653
AGAACGAGGGCAATGAGTTGATAGAACGGGTGGC | 3.29 | 2.76 | 0.559 | -0.194 | 0.0958 | 1.47 | 4.31 | 0.324 | -0.124 | 1.83
AGAATGAGCTTATTAAGATCAGGGAATTGCGGTC | -0.544 | -0.262 | 0.296 | 0.244 | -0.453 | -0.238 | -0.13 | -0.065 | -0.11 | -0.496
CCTAGCAGGACAATCTGGGTCACTCAAGGCTTGA | 4.78 | 5.33 | -0.134 | -0.424 | 0.6 | 0.609 | -0.664 | 1.67 | -0.343 | 1.42
TCGAGTAGGTTGGGGGCATTCAGAATGGCGTCGA | 1.25 | 2.38 | 3.04 | 5.62 | 0.737 | 2.82 | 1.75 | 1.98 | 0.0369 | 1.6
CGTCCAAGCTCATAGGAGGTCAGTGAAGACAGAT | 0.199 | 0.722 | -0.21 | -0.262 | 1.08 | 1.59 | 0.494 | 1.79 | 0.761 | 2.03
AGCATGAGGTTAAGATCAGGGAAACAGAATACAT | 0.0322 | 0.624 | 0.52 | -0.142 | 0.333 | 1.23 | 0.477 | 2.07 | 0.813 | 2.02
GCGACTGGGGCATCAGCAGGTTACCTTAACTTAA | 3.64 | 3.03 | -1.1 | -0.949 | 0.152 | 0.367 | -0.375 | 0.558 | -0.549 | 0.828
TCTAGTTGGTCACAGGTCACACACTCGAAATGCG | 3.01 | 4.53 | 1.58 | 1.96 | 2.52 | 3.06 | 0.924 | 3.51 | 1.49 | 3.33
